Compound activity deposited in PubChem BioAssay by National Center for Advancing Translational Sciences (NCATS).
Hits are enriched below; roughly 6.8% of the tested compounds scored in any of these assays.
KB-V1 cytotox: kills drug-selected multidrug resistant KB-V1 cells | AID 1347076 | 400,000 tested, 3.4% active | Potency, µM (top dose mostly 46.1 µM), hits mostly cytotoxic | KB-V1 MDR cells viability, CellTiter-Glo, 72 h; also: % is scaled to controls: 0 for no effect and ±100 for the full control effect; nearly all actives have a fitted effect of over 60% in size
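KB-V1 MDR subline cells in DMEM (phenol-red free, 10% FBS) exposed to compounds in qHTS concentration series for 72 h at 37 degrees C. Viability read by CellTiter-Glo luminescence; concentration-effect curves fitted after normalization and correction.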
SW480 rerep: induces DNA re-replication in SW480 colon adenocarcinoma cells. SW480 DNA re-replication, Hoechst DNA content imaging, 48 h. Potency, µM (series often up to 46.1 µM), inactives show at the top dose re-replication activation, actives largely listed as activators. 340,000 tested, 1.8% active. AID 624297; also: % of control where 0% means no effect; nearly all actives have a fitted effect of over 55% in size
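DNA re-replication was detected as more nuclei of elevated Hoechst intensity after 48 hr exposure to compound (23 nL pinned per well of 250 cells).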
PINK1 expr mod: changes PINK1 expression; PINK1 immunofluorescence, high-content cytometry, 24 h; Potency, µM (titrated, usually from 76.6 µM), for inactives: at the top dose activation (PINK1 increase), most hits filed as activators; 410,000 tested, 0.2% active; AID 624263; active = well fitted activation curve with a large enough effect; inconclusive = small, poorly fitted or top-dose-only effect; cell line not stated here; also: % of control where 0% means no effect; nearly all actives have a fitted effect of over 65% in size
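Decision-based qHTS: stable cells, 24 h exposure to five compound concentrations, CCCP as control. Fixed cells stained for PINK1 plus nuclear, mitochondrial and cell markers, cytometer read.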
MCF10A rerep: inducers of DNA re-replication in MCF 10A breast cells; MCF 10A DNA re-replication, Hoechst nuclear intensity, 48 h; Potency, µM (highest dose often 46.1 µM), for the others: at the highest dose activity, positive = re-replication, actives largely listed as activators; 350,000 tested, 2.9% active; also: % of control where 0% means no effect; nearly all actives have a fitted effect of over 50% in size
PTAP TSG101 blk: blocks PTAP/TSG101 interaction to inhibit HIV-1 budding; Q99816; Fluorescence polarization, FITC-PTAP peptide / Tsg101 binding; Potency, µM (top dose mostly 115 µM), inactives show at the highest dose activity change, negative = inhibition, actives largely listed as inhibitors; 340,000 tested, under 10 active; active = well fitted inhibition curve with a large enough effect in the main read-out, with a control signal flat, not every such curve was filed as active; inconclusive = small, poorly fitted or top-dose-only effect, or effect the other way, or a change in a side signal; inactive = no such curve, though single readings can be large or run the other way; also: % of control where 0% means no effect
Target sequence (Q99816 whole entry, looked up): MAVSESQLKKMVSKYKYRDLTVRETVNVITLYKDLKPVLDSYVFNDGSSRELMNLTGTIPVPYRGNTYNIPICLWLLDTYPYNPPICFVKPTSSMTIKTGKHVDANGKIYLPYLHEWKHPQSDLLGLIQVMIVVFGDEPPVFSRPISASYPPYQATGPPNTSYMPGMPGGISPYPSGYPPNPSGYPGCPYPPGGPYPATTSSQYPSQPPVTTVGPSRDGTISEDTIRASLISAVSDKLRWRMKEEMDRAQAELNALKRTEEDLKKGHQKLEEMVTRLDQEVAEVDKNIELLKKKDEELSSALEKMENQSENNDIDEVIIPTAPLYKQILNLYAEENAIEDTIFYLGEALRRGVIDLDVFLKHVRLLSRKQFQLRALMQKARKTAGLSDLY
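Compounds were pin-transferred onto Tsg101 binding domain (10 uM final) in HEPES pH 7.5 buffer, then FITC-PTAP peptide was added at 50 nM final. After 20 min at RT, polarization reported peptide displacement across a qHTS concentration series.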
KB-3-1 tox: KB-3-1 parental cell cytotoxicity; 400,000 tested, 1.4% active; AID 1347075; Potency, µM (highest dose often 46.1 µM), most hits filed as cytotoxic; KB-3-1 viability, CellTiter-Glo ATP luminescence, 72 h; also: % is scaled to controls: 0 for no effect and ±100 for the full control effect; nearly all actives have a fitted effect of over 60% in size
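Cytotoxicity measured as CellTiter-Glo luminescence after 72 h at 37 C. Compound titrations were pinned onto drug-naive KB-3-1 parental adenocarcinoma cells grown in DMEM with 10% FBS, and normalized data fitted to concentration-response curves.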
Starred values were filed as active, the others as inactive; i = inactive; ? = inconclusive; / = not tested or not shown; ! = not confirmed by another sample; [ ] = dose if it differs, or a comment. Unless noted, calls follow the shape of the dose curve; as a rule, active = well fitted curve in the direction sought with a large enough effect; inconclusive = small, poorly fitted or top-dose-only effect, or another doubt; inactive = no such curve, though single readings can be large; an effect the other way counts as inactive or inconclusive. Potency is read from the fitted curve at half-maximal effect.

SMILES	KB-V1 cytotox	SW480 rerep	PINK1 expr mod	MCF10A rerep	PTAP TSG101 blk	KB-3-1 tox
COc1ccccc1-c1nc2c(c(SCc3cc(C)ccc3C)n1)Cc1c(CO)cnc(C)c1O2	i	/	-1%	/	/	i
c1ccc2[nH]c(-c3ccc4c(c3)OCO4)nc2c1	13µM*	?	0%	9%	0%	?
Cc1cc(C(=O)OCC(=O)NC2CCCCC2)c(C)o1	i	-2%	0%	0%	-2%	i
CN(C)c1oc(/C=C/c2ccccc2)nc1C#N	?	15µM*	1%	?	-2%	i
NC(CCc1ccccc1)c1csc(Nc2nncc3ccccc23)n1 (stereo not drawn)	i	/	-1%	/	/	i
CC(=O)c1ccc(NC(=O)c2nc(-c3ccccc3)n(-c3ccccc3Cl)n2)cc1	i	/	-1%	/	/	i
Cc1cccc(NC(=O)N2CCC(CN3CCOCC3)CC2)c1C	i	/	-1%	/	/	i
O=[N+]([O-])c1ccc(O)c2ncccc12	?	7.3µM*	0%	15µM*!	-1%	?
CS(=O)(=O)N1CCc2cc(S(=O)(=O)NCc3ccccc3Cl)ccc21	i	/	0%	/	/	i
Cc1oc(C)c2c(=O)ccc3c(c12)OC(N)=C(C#N)C3c1ccccc1 (stereo not drawn)	i	-1%	?	?	1%	i
COc1ccc(N=C2C(=O)N3c4c(cccc42)C(C)=CC3(C)C)cc1	?	21µM*	16%	21µM*	-8%	i
CCn1cc2nc(SCc3cc(C)ccc3C)n(Cc3ccc(Cl)cc3)c(=O)c2n1	i	/	7%	/	/	i
O=C(/C=C/c1ccccc1)/C=C/c1ccccc1	?	21µM*	-2%	3.3µM*	0%	?
COc1cccc(C2=NOC(C(=O)NCc3cccs3)C2)c1 (stereo not drawn)	?	4%	12%	5.2µM*	-4%	?
CCOC(=O)CSc1nc2sc3c(c2c(=O)n1Cc1ccccc1)CC(C)CC3 (stereo not drawn)	/	/	0%	/	/	/
CC(C)(C)NCCOCCOc1ccccc1-c1ccccc1	23µM*	-5%	1%	2%	-5%	i
O=C(CCC(F)(F)F)N1CCCC(CO)(CCc2ccccc2)C1 (stereo not drawn)	i	?	3%	0.65µM*	-5%	i
COc1ccc(Cl)cc1NC(=O)c1cccc([N+](=O)[O-])c1O	21µM*	-3%	22µM*	?	-1%	12µM*
CC(C)Cn1c(=O)c2ccccc2n2c(CCC(=O)Nc3cccc(Cl)c3)nnc12	/	/	0%	/	/	/
COc1ccccc1C(=O)Nc1c(C(=O)Nc2cc(Cl)ccc2C)sc2nc(C)cc(C)c12	i	/	0%	/	/	i
O=C(Nc1ccccc1N1CCCCC1)c1ccc(OC(F)F)cc1	i	26%	13%	13µM*	-2%	i
COc1cc2oc(=O)c(CC(=O)N3CCCCC3)c(C)c2cc1Cl	i	/	2%	/	/	i
CCCCN(C)Cc1c(C(=O)N2CCc3ccccc3C2)nc2ccc(Cl)cn12	?	-2%	0%	?	0%	i
Nc1nonc1-n1nnc(C(=O)N/N=C/c2cccc(Cl)c2Cl)c1CN1CCCC1	i	21µM*	12%	?	-2%	i
O=S(=O)(Nc1cccc2nsnc12)c1ccccc1	i	0%	-1%[38.3 µM]	2%	-1%	i
